BAZ2B block – blocks human BAZ2B. AlphaScreen BAZ2B-H3K14Ac peptide displacement. 360,000 tested, 4.4% active. AID 504333. Potency, µM (doses to about 114 µM), usual class: inhibitors. Q9UIF8; also: nearly all actives have a fitted effect of over 60% in size
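Inhibition is scored as reduced AlphaScreen emission. The BAZ2B/b-H3(5-23)K14Ac complex (50 nM each) in PBS pH 7.4, 0.01% Tween-20 meets compound (up to 110 uM) for 30 min at RT before bead addition.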
JMJD2A Tudor – blocks the human JMJD2A Tudor domain; AlphaScreen JMJD2A-Tudor / H3K4me3 peptide binding; Potency, µM (titrated, usually from 114 µM), most hits filed as inhibitors; AID 504339; O75164; 390,000 tested, 4.4% active; also: nearly all actives have a fitted effect of over 50% in size
G9a block – blocks human histone lysine methyltransferase G9a | Q96KQ7 | G9a H3K9 monomethylation, AlphaScreen, 2 h | Potency, µM (doses to about 102 µM), usual class: inhibitors | 350,000 tested, 8.8% active; also: nearly all actives have a fitted effect of over 75% in size
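AlphaScreen detection with an anti-monomethyl H3K9 antibody quantified product after a 2 h room-temperature reaction containing 500 nM biotinylated H3K9 peptide, 20 µM SAM and 20 nM enzyme, which had been preincubated 15 min with compound.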
HP1b binding inh – blocks HP1-beta chromodomain binding to methylated histone tails; P83916; AlphaScreen HP1-beta / biotin-H3K9me3 peptide binding; Potency, µM (series often up to 114 µM), usual class: inhibitors; 390,000 tested, 0.56% active; AID 540317; also: nearly all actives have a fitted effect of over 70% in size
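Compound inhibition of the preformed complex between 50 nM HP1-beta and 50 nM biotinylated H3K9me3 peptide was read by AlphaScreen. Buffer was PBS pH 7.4 with 0.01% Tween-20. Incubations ran 30 min at room temperature, with 10 ug/mL donor/acceptor beads.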
L3MBTL1 inh – blocks human L3MBTL1 | Q9Y468 | AlphaScreen L3MBTL1–H3K9me1 peptide binding | Potency, µM (top dose mostly 57.1 µM), usual class: inhibitors | 230,000 tested, 0.66% active; also: nearly all actives have a fitted effect of over 60% in size
Target sequence (Q9Y468 whole entry, looked up): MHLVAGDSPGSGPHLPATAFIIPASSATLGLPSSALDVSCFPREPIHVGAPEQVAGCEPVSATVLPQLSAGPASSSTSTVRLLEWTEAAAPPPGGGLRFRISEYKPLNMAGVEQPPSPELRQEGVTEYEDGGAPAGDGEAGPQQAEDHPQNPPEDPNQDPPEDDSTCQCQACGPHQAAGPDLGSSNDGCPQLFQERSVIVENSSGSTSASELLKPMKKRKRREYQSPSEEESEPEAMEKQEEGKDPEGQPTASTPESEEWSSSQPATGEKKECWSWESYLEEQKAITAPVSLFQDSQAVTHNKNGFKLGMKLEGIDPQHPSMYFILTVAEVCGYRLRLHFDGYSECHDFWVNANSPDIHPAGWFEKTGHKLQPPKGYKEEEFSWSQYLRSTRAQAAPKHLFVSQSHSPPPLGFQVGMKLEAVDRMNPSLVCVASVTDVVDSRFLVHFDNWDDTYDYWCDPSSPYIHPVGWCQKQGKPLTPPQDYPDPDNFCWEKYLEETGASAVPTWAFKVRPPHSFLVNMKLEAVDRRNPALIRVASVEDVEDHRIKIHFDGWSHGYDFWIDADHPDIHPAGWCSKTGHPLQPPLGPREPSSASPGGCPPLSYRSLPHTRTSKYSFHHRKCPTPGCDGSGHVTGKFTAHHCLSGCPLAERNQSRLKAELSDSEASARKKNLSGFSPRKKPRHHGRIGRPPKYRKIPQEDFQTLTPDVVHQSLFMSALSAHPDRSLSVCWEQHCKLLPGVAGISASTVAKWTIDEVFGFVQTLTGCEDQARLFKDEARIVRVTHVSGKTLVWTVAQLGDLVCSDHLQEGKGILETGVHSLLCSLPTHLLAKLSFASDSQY
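Displacement of a biotinylated histone H3(1-15) peptide monomethylated at Lys9 (75 nM) from L3MBTL1 (50 nM) was measured by AlphaScreen after a 30 min room-temperature compound incubation; cefsulodin titration served as intraplate control.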
Sfp inh – inhibitors of Bacillus subtilis Sfp phosphopantetheinyl transferase; Q9F4F7; Biochemical Sfp PPTase activity, qHTS; Potency, µM, usual class: inhibitors; 310,000 tested, 3.5% active; AID 1490;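 also: the enzyme is Sfp with the accession as filed and its product quenches rhodamine fluorescence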
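Step 1, compound plus 15 nM Sfp-PPTase, 15 min, room temperature. Step 2, add rhodamine-CoA (5 uM) and BHQ-2-YbbR (12.5 uM). Step 3, read 525/598 nm fluorescence at 0 and 30 min.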
Hits are given with their value; [ ] = remark or other dose. The list is not random: actives were taken first. Their share in the collection is about 12%. Calls follow the shape of the dose curve; as a rule, active = well fitted curve in the direction sought with a large enough effect; inconclusive = small, poorly fitted or top-dose-only effect, or another doubt; inactive = no such curve, though single readings can be large; an effect the other way counts as inactive or inconclusive.

`CCOC(=O)c1c(NS(=O)(=O)c2ccc(Br)cc2)sc2c1CCC2` gave JMJD2A Tudor 79µM and HP1b binding inh inactive.
CC(C)c1ccc(NC2CCCN(C(=O)c3ccoc3)C2)cc1 (configuration not stated) was read as BAZ2B block inconclusive, JMJD2A Tudor inconclusive, G9a block 45µM, HP1b binding inh inactive and Sfp inh inactive.
CCOC(=O)c1cc(C)n(CC2CCC(C(=O)Nc3ccc(C)cc3)CC2)c1C (configuration not stated) was read as BAZ2B block inactive, JMJD2A Tudor inactive, G9a block inactive and HP1b binding inh inactive.
CC(C)(C)C(=O)NCc1ccc(C(=O)CN2C(=O)NC3(CCCC3)C2=O)s1 was read as BAZ2B block inactive, JMJD2A Tudor inactive, G9a block inactive, HP1b binding inh inactive and L3MBTL1 inh inactive.
Screening CCOC(=O)C1CCN(C(=O)Cn2nc(CC)n3c(cc4sccc43)c2=O)CC1 returned BAZ2B block inactive, JMJD2A Tudor inactive, G9a block inactive and HP1b binding inh inactive.
O=C(CCn1cnc2onc(-c3ccc(F)cc3)c2c1=O)N1CCN(c2ccccc2)CC1 was read as BAZ2B block inactive, JMJD2A Tudor inconclusive, G9a block inconclusive and HP1b binding inh inactive.
`COc1ccc(C2OC34CCCCC3C(C#N)(C#N)C2(C#N)C(=N)O4)cc1` (configuration not stated) gave BAZ2B block inactive, JMJD2A Tudor inactive, G9a block 50.1µM, HP1b binding inh inactive, L3MBTL1 inh inactive and Sfp inh inactive.
Screening Cc1cc(C)n2c(Nc3ccc(Cl)cc3)c(-c3ccsc3)nc2n1 returned BAZ2B block inactive, JMJD2A Tudor inactive, G9a block inactive and HP1b binding inh inactive.
For CCN(C(=O)Cn1c(=O)oc2cc(S(=O)(=O)N3CCCCCC3)ccc21)c1cccc(C)c1 the results were BAZ2B block inactive, JMJD2A Tudor inactive, G9a block inactive and HP1b binding inh inactive.
Screening Cc1ccc(C)c2c1NC(C(=O)O)C1CC=CC21 (configuration not stated) returned JMJD2A Tudor 20µM and HP1b binding inh 22µM.
Screening COc1cc(C2C(C(C)=O)=C(O)C(=O)N2CCN(C)C)ccc1O (configuration not stated) returned BAZ2B block inactive, JMJD2A Tudor inactive, G9a block inactive, HP1b binding inh inactive, L3MBTL1 inh inactive and Sfp inh inactive.
`COc1ccc(CNC(=O)[C@H](C)[C@@H]2C[C@@]2(C)[C@@H](NC(=O)OCc2ccccc2)c2ccccc2)cc1OC` gave BAZ2B block inactive, JMJD2A Tudor inactive, G9a block 50.1µM, HP1b binding inh inactive, L3MBTL1 inh inactive and Sfp inh inactive.
Screening O=C(Nc1ccc(N2CCOCC2)cc1)C1CCN(C(=O)OCc2ccccc2)CC1 returned BAZ2B block inactive, JMJD2A Tudor inactive, G9a block 40µM, HP1b binding inh inactive and Sfp inh inactive.
For Cc1ccccc1CNC(=O)Nc1cccs1 the results were BAZ2B block inactive, JMJD2A Tudor inactive, G9a block 7.08µM, HP1b binding inh inconclusive, L3MBTL1 inh inactive and Sfp inh 20µM.
For O=[N+]([O-])c1nn(-c2ccccc2)n(O)c1=NC1CCN(Cc2ccccc2)CC1 the results were BAZ2B block inactive, JMJD2A Tudor inactive, G9a block inactive, HP1b binding inh inactive, L3MBTL1 inh inactive and Sfp inh inactive.
Screening Cc1ccc2[nH]c(CSc3nnc(NC(=O)COc4ccccc4C)s3)cc(=O)c2c1 returned BAZ2B block inactive, JMJD2A Tudor inactive, G9a block inactive and HP1b binding inh inactive.
For CC(C(=O)NCc1cccs1)n1cccc1 (configuration not stated) the results were BAZ2B block inactive, JMJD2A Tudor inactive, G9a block inactive, HP1b binding inh inactive, L3MBTL1 inh inactive and Sfp inh inactive.
For CCc1cc(-c2n[nH]c(=S)n2CC)cs1 the results were BAZ2B block inactive, JMJD2A Tudor 8.91µM, G9a block inconclusive, HP1b binding inh inactive, L3MBTL1 inh inactive and Sfp inh inactive.
For O=C(CSc1nnc(C2COc3ccccc3O2)o1)N1CCCCC1 (configuration not stated) the results were BAZ2B block inactive, JMJD2A Tudor inactive, G9a block inconclusive, HP1b binding inh inactive and Sfp inh inactive.
O=[N+]([O-])c1nn(-c2cccc(Cl)c2)n(O)c1=NCc1cccnc1 was read as BAZ2B block inconclusive, JMJD2A Tudor inconclusive, G9a block 7.94µM, HP1b binding inh inactive, L3MBTL1 inh inactive and Sfp inh inactive.
Screening COc1ccc(OC)c(S(=O)(=O)Nc2ccccc2C(=O)O)c1 returned BAZ2B block inactive, JMJD2A Tudor inactive, G9a block inconclusive, HP1b binding inh inactive, L3MBTL1 inh inactive and Sfp inh inactive.
CC(C)(C)C(=O)Nc1nnc(SCc2ccc(F)cc2)s1 was read as BAZ2B block inactive, JMJD2A Tudor inactive, G9a block inactive, HP1b binding inh inactive and Sfp inh inactive.
For CN1CCC2(CC1)N=C(c1ccc(F)cc1)C(=S)N2C(=O)c1ccccc1 the results were BAZ2B block inactive, JMJD2A Tudor inconclusive, G9a block 22µM, HP1b binding inh inconclusive, L3MBTL1 inh inconclusive and Sfp inh 50µM.
CCOC(=O)N1CCC(NC(=S)Nc2ccc3nc(N4CCN(CC)CC4)cc(C)c3c2)CC1 was read as BAZ2B block inconclusive, JMJD2A Tudor inactive[11.4 µM], G9a block 25µM, HP1b binding inh inactive and Sfp inh inactive.
Screening CN(C)CCCN(C(=O)c1ccc2c(c1)CCCC2)c1nc2ccc(Cl)cc2s1 returned BAZ2B block inconclusive, JMJD2A Tudor 40µM, G9a block inconclusive, HP1b binding inh inactive, L3MBTL1 inh inactive and Sfp inh 35µM.
Screening C(=N\Nc1nc2ccccc2s1)/c1cccs1 returned BAZ2B block inconclusive, JMJD2A Tudor inactive, G9a block inactive, HP1b binding inh inactive, L3MBTL1 inh inactive and Sfp inh inactive.
For COc1cc(/C=C2/S/C(=N/S(=O)(=O)c3ccccc3)NC2=O)c([N+](=O)[O-])cc1OC the results were BAZ2B block 71µM, JMJD2A Tudor inactive, G9a block inactive[12.7 µM], HP1b binding inh inactive and Sfp inh 79µM.
`CC(C)Cn1c(=O)c2sccc2n2c(CCCC(=O)NCC(C)c3ccccc3)nnc12` (configuration not stated) gave BAZ2B block inactive, JMJD2A Tudor inactive, G9a block inactive and HP1b binding inh inactive.
For Cc1cc(C(=O)CN2C(=O)NC3(CCCCC3)C2=O)c(C)n1-c1ccc2c(c1)OCO2 the results were BAZ2B block inconclusive, JMJD2A Tudor 56.2µM, G9a block inactive, HP1b binding inh inconclusive, L3MBTL1 inh inactive and Sfp inh inactive.
`CCN(CC)S(=O)(=O)c1cccc(NC(=O)CN(C)Cc2cccc(OC)c2)c1` gave BAZ2B block 50.1µM, JMJD2A Tudor 1.58µM, G9a block inactive[12.7 µM], HP1b binding inh 22.4µM, L3MBTL1 inh inactive and Sfp inh 89.1µM.
`NC(=O)CC(NC(=O)c1ccccc1)c1ccc(NCCN2CCOCC2)c([N+](=O)[O-])c1` (configuration not stated) gave BAZ2B block inactive, JMJD2A Tudor inactive, G9a block 70.8µM, HP1b binding inh inactive, L3MBTL1 inh inactive and Sfp inh inactive.
`Cc1ccccc1CNC(=O)C(=O)Nc1nccs1` gave JMJD2A Tudor inactive, G9a block 13µM, HP1b binding inh inactive, L3MBTL1 inh inactive and Sfp inh inactive.
`CC(C)c1ccc(NC(=S)NCCc2c[nH]c3ccccc23)cc1` gave BAZ2B block 35.5µM, JMJD2A Tudor inconclusive, G9a block 44.7µM, HP1b binding inh inconclusive, L3MBTL1 inh inactive and Sfp inh inactive.

Screening results as filed in PubChem BioAssay.
